From PubChem BioAssay
HCMV antiviral = inhibitors of human cytomegalovirus; activity change, negative = inhibition, % at 57.5 µM; HFF cells, HCMV-luciferase reporter, 72 h; active compounds read low; 410,000 tested, 4.5% active; in the data active means activity change below about -60%; inconclusive means no clear call, values can overlap the other calls; inactive means above about -39%
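HFF cells seeded 16 h at 37C, treated with compounds, infected with luciferase-reporter HCMV at MOI 1 PFU/cell; luciferase read at 72 h post infection, normalized to buffer-only and Salinomycin controls.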
VACV Venus inh = vaccinia inhibition (Venus reporter) | Vaccinia virus Venus reporter expression, fluorescence | Potency, µM (series often up to 36.5 µM), usual class: inhibitors | 330,000 tested, 0.46% active | AID 720580; calls by dose curve; tested in A549 cells; further: nearly all actives have a fitted effect of over 30% in size
Vaccinia mCherry = inhibitors of vaccinia virus infection (mCherry reporter signal) | Vaccinia virus mCherry reporter infection, fluorescence | Potency, µM (highest dose often 36.5 µM), actives largely listed as inhibitors | 310,000 tested, 0.63% active; calls by dose curve; tested in A549 cells; further: nearly all actives have a fitted effect of over 35% in size
Marburg entry inh = blocks Marburg virus binding to or entry into cells. Marburg virus pseudotyped entry inhibition, cell reporter. Potency, µM (titrated, usually from 37.8 µM), usual class: inhibitors. 300,000 tested, 1.8% active; calls by dose curve; tested in HEK293 cells
HCV inh = inhibitors of hepatitis C virus infection; Huh7.5.1 HCVcc-Cre infection, luciferase reporter, 44 h; Potency, µM (highest dose often 41.8 µM), hits mostly inhibitors; 340,000 tested, 3.4% active; AID 651820; active means well fitted inhibition curve with a large enough effect; inconclusive means small, poorly fitted or top-dose-only effect, or another doubt; inactive means no such curve, though single readings can be large or run the other way
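Seed cells (1,000/well) for 4 h; treat with compound and infect with HCVcc-Cre, moi about 0.5. Incubate 44 h, then detect luciferase activity.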
LASV entry inh = inhibitors of Lassa virus binding or cell entry. AID 540256. Lassa virus pseudotype entry inhibition, cell reporter. Potency, µM (doses to about 37.9 µM), most hits filed as inhibitors. 300,000 tested, 1.2% active; calls by dose curve; tested in HEK293 cells; further: nearly all actives have a fitted effect of over 50% in size
Hits are given with their value; n = inactive; u = inconclusive; x = no result given; [ ] = dose if it differs, or a comment. Most compounds without a hit are left out; they make up all but 7.8% or so of the library.

SMILES | HCMV antiviral | VACV Venus inh | Vaccinia mCherry | Marburg entry inh | HCV inh | LASV entry inh
O=C(Cc1ccc(F)cc1)NCc1nc2cccnc2n1Cc1ccc(F)cc1 | n | n | n | x | x | n
Cc1ccc2nc(SC(C(=O)Nc3ccc(F)cc3)c3ccccc3)[nH]c2c1 (stereo not given) | n | u | u | u | u | n
O=C(NCc1cccnc1)c1ccc(-c2cc3ccccc3oc2=O)cc1 | -66 | x | x | x | u | x
O=C1NCN(c2ccccc2)C12CCN(C(c1cccc3ccccc13)c1nnnn1Cc1ccccc1)CC2 (stereo not given) | n | n | n | x | x | x
COc1cc(/C=C2\SC(=Nc3ccc(O)cc3)NC2=O)cc(OC)c1OC | n | n | n | u | 4µM | u
COC(=O)C1=C(c2cc3ccccc3s2)C[C@@H]2CC[C@H]1N2C(=O)NCC1CC1 | n | n | n | x | u | x
O=C(/C=C/Nc1ccccc1Br)c1ccccn1 | -85 | n | n[1.46 µM] | u | n | 1.1µM
Fc1ccc(N2CCN(c3nc4ccccc4c4nc(-c5cccnc5)nn34)CC2)cc1 | n | n | n | n | x | x
O=C(Nc1ccc(C(F)(F)F)cc1)N[C@H]1CC[C@@]23CCCN2C(=O)CCC[C@H]3C1Cc1ccccc1 (stereo not given in full) | n | x | x | x | x | x
CCC(=O)N1CCN(c2ccc(NC(=O)c3ccc([N+](=O)[O-])o3)cc2Cl)CC1 | -95.6 | 11.2µM | 12.6µM | u | u | u
O=C(c1ccc(CNS(=O)(=O)c2ccccc2)cc1)N1CCN(Cc2ccccc2)CC1 | -75.6 | n | n | u | 11.2µM | u
Cc1ccc(C(=O)N(Cc2nc(-c3ccc(C)cc3)no2)C(C)C)cc1 | n | n | n | x | n | x
COc1ccc(Sc2nnc(-c3ccccc3)cc2C#N)cc1 | n | u | x | n | n | n
CCOC(=O)N1CCN(S(=O)(=O)c2cc(OCC(=O)NC3CCCCC3)c(C)cc2Cl)CC1 | -69.7 | x | x | u | n | n
COc1ccc(C(=O)N/N=C/c2cc(Br)ccc2O)cc1OC | -97 | n | 18µM | 8.9µM | 11µM | 2.5µM
CSc1ccc(CN2CCN(C(=O)c3ccc([N+](=O)[O-])cc3)CC2)cc1 | -74.9 | n | n | u | u | u
CCCCc1ccc(NC(=O)CSc2nc(=O)[nH]c3c2CCCC3)cc1 | u | n[7.34 µM] | n[7.34 µM] | x | x | u
CCC(=O)Nc1nc(C)c(-c2csc(Nc3ccccn3)n2)s1 | n | n | u | u | 11.2µM | u
CCCn1c(SCC(=O)c2ccc3c(c2)OCCO3)n[nH]c1=O | n | n | n | n | n | n
Cc1oc2ncn(CC(C)C)c(=O)c2c1C(=O)N(Cc1ccccc1)C(C)C | n | n | n | x | x | n
COC(=O)C(C(=O)OC)[C@H]1c2ccccc2[C@@H]2C(=C[C@@H](C)[C@H]3C(=O)N(c4ccccc4)C(=O)[C@H]32)N1C(=O)OC | x | x | x | n | x | x
CCCNC(=O)N1[C@H]2CC[C@@H]1C(C(=O)OC)=C(c1ccc(-c3ccccc3)c(F)c1)C2 | n | u | u | x | 7.9µM | x
CN(CCO)C(=O)c1cn(C2CCN(Cc3cccc4ccccc34)CC2)nn1 | x | n | n | x | x | x
Cc1ccc2cc(C#N)c(N3CCCN(C(=S)NCCCN(C)C)CC3)nc2c1 | n | u | n | 7.08µM | 10µM | u
COc1cc(OC)c(C2=NOC(C(=O)N3CCCc4ccccc43)C2)cc1Cl (stereo not given) | n | x | x | u | 5.6µM | n
SMILES | HCMV antiviral | VACV Venus inh | Vaccinia mCherry | Marburg entry inh | HCV inh | LASV entry inh
Cc1sc(NC(=O)c2ccco2)nc1-c1ccc2c(c1)CC(C)N2C(=O)C1CC1 (stereo not given) | -96.9 | x | x | 10.3µM | 5.01µM | 9.2µM
O=C1C2C3C=CC(C3=C(c3ccccc3)c3ccccc3)C2C(=O)N1CCO (stereo not given) | n | x | x | n | n | u
CC(C)[C@@H]1CC[C@@H](C)C[C@@H]1P(=O)(c1ccccc1)c1ccccc1 | x | x | x | n | x | n
Cc1cc(C)n2nc(SCC(=O)N3CC(C)CC(C)C3)nc2n1 (stereo not given) | -65.1 | n | n | n | n | n
CN(C)CCNC(=O)c1onc(CSc2ccc(F)c(F)c2)c1C(=O)NCCN(C)C | n | n | n | x | 13µM | x
COC(=O)c1c(C(=O)OC)c2c3ccccc3cc(-c3ccccc3)n2c1C(=O)OC | x | x | x | n | x | x
Cc1cc(C)c(Cc2c(C)nc3c(C(=O)NCc4ccco4)cnn3c2C)c(C)c1 | -98.9 | n | n | u | 8.91µM | n
O=C(O)CN1C(=O)COc2ccc(S(=O)(=O)N3CCCCCC3)cc21 | -60.5 | x | x | x | n | x
CCC(=O)c1ccc(OCC(=O)N2CCN(CC(=O)Nc3ccccc3C(F)(F)F)CC2)cc1 | u | n | n | u | 13µM | n
CCOc1ccc(S(=O)(=O)N(C(C)=O)c2ccc3oc(C)c(C(=O)OC)c3c2)cc1 | -62 | u | u | u | x | u
CCOc1ncccc1C(=O)N1CCN(c2cc(Cl)ccc2C)CC1 | n | n | u | u | u | u
CCCSc1nnc(NC(=O)Nc2ccccc2)s1 | -99 | n | n | n | n | n
CC(=O)Nc1nc(-c2ccc3c(c2)CC(C)N3C(=O)C2CC2)c(C)s1 (stereo not given) | -100.2 | n | n | n | u | n
O=C1C=C(N2CCOCC2)c2ccccc2C1=O | -96.7 | 11.2µM | u | 2.51µM | u | u
Cc1ccccc1OCC(=O)N(Cc1nc(-c2ccccc2)no1)C(C)C | n | n | n | u | n | n
CCOc1ncccc1C(=O)N1CCN(c2cccc(C)c2C)CC1 | -96.0 | u | n | u | u | u
COc1ccc(C(=O)Nc2cc(C(F)(F)F)ccc2-n2cnc3ccccc32)cc1 | -73 | n | n | u | n | n
Cc1cc(C)n2nc(SCC(=O)c3ccccc3)nc2n1 | n | n | n | u | u | n
Cc1cc(Cl)c(S(N)(=O)=O)cc1OCC(=O)NC1CCCCC1 | n | n | n | u | n | n
CC(=O)c1c(N2CCCC2)nc(=S)n(-c2ccccc2)c1C | -74 | n | n | n | n | n
CCN(C(=O)CN1C(=O)NC2(CCc3ccccc32)C1=O)C1CCCCC1 (stereo not given) | -100 | n | n | n | n | n
O=C(NCc1nnc2n1CCN(Cc1cccc(Cl)c1)CC2)c1cccc(F)c1 | x | n | n | x | x | x
CCN(CC)CCCNC(=S)N1CCN(c2nc(-c3ccc(F)cc3)cs2)CC1 | -96.7 | u | n | 10µM | 3.98µM | u
COC(=O)C1=C(c2c(C)noc2C)C[C@@H]2CC[C@H]1N2C(=O)NC1CC1 | -96.8 | n | n | x | n | x
CCCOc1ccc(CNC(=O)Cn2c(=O)oc3ccccc32)cc1 | n | n | n | n | u | x
SMILES | HCMV antiviral | VACV Venus inh | Vaccinia mCherry | Marburg entry inh | HCV inh | LASV entry inh
O=C(CNC(=O)C12CC3CC(CC(C3)C1)C2)N1CCN(S(=O)(=O)/C=C/c2ccccc2)CC1 | -72 | n | n | n | n | u
COc1cc(-c2noc(-c3ccc(NC4CCCC4)c([N+](=O)[O-])c3)n2)cc(OC)c1OC | n | n | n | n | x | n
Cn1cnc2c(SCc3ccccc3)ncnc21 | n | n | n | u | n | u
CCOC(=O)C1=C(C)N(CC(C)C)C(=O)/C1=C\c1cccs1 | n | n[7.34 µM] | n[7.34 µM] | n | u | n
CCN1C(=O)/C(=C\c2ccco2)C(C(=O)OC)=C1C | n | x | x | n | 13µM | n
Cc1ccc(C)c(NC(=O)CSc2nc(=O)n(Cc3ccncc3)c3c2CCC3)c1 | n | n | n | x | x | n
CCNc1nc(N2CCCN(C)CC2)nc2cc(OC)c(OC)cc12 | x | n | u | x | x | x
O=C(c1ccc(Oc2ccc([N+](=O)[O-])cc2)cc1)N1CCCCCC1 | n | n | n | 5.62µM | 25.1µM | u
O=c1[nH]nc(SCCS(=O)(=O)c2ccc(F)cc2)n1-c1ccccc1 | -79 | 2.2µM | 1.3µM | n | n | n
